The target of experiment [1] is T1, Aspartate--tRNA(Asp/Asn) ligase (Mycobacterium tuberculosis (strain ATCC 25618 / H37Rv)) (UniProt P9WFW3). Further: in the data most compounds retested in dose-response had high values.
T1 sequence (whole entry): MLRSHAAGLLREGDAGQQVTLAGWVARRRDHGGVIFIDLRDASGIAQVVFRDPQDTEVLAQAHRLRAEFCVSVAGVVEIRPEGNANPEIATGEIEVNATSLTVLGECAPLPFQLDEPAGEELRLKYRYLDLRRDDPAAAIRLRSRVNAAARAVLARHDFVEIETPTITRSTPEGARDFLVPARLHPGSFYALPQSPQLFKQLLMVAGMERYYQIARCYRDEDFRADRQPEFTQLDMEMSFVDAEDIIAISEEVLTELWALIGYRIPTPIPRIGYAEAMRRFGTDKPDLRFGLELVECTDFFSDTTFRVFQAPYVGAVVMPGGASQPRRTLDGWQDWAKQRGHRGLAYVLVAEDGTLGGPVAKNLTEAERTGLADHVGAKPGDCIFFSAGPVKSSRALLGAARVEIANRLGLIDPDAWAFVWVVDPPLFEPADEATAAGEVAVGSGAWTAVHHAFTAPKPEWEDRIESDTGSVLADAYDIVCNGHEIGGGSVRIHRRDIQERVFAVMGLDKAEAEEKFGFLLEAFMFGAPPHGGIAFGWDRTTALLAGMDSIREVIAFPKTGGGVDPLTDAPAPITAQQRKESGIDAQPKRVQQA
The experiment in a line: Assay for Asp RNA synthetase-1 from Mycobacterium tuberculosis. As to conditions: 30 µM. Type of experiment: functional. Set-up: scale not given: direction of the effect not stated beside the values.

Experiment [2] has as its target Shiga toxin 2 (Escherichia coli O157:H7) (UniProt P09385+P09386). The experiment in a line: E. coli 0.157:H7 Shiga Toxin SOP - stx2 screening assay. It is filed as functional. Set-up: scale not given: direction of the effect not stated beside the values. Conditions: 30 µM.

On to `COc1ccc(NC(C)C(=O)N2CCN(Cc3ccccc3)CC2)cn1` (configuration not stated), for which the Percent Effect in experiment [1] is 3.97%; in experiment [2] it was -11.8%.
As to `Cc1cc(NC(=O)NCc2cccnc2OC(C)C)n(C)n1`, the Percent Effect is 5.63% in experiment [1] and -9.92% in experiment [2].
For `CSc1ccc(NC(=O)Nc2ccc3c(c2)N(S(C)(=O)=O)CC3)cc1`, the Percent Effect in experiment [1] is -2.32%; in experiment [2] it was -21.8%.
The matching figures for `COc1ccc(OC)c(NC(=O)NCC(O)c2ccc(F)c(F)c2)c1` (configuration not stated): 4.09% and -0.389%.
Taken in the same sequence, the figures for `Cn1cnc(-c2cc(C(=O)N3CCOCC3)c3ccccn23)c1` were 1.18% and -6.75%.
Turning to `Cc1cnc(CN2CCCC(c3cc(C(F)(F)F)[nH]n3)C2)cn1` (configuration not stated), the Percent Effect in experiment [1] is -6.86%; in experiment [2], 7.14%.
Taken in the same sequence, the figures for `CNC(=O)c1ccc(CN2CCC(N(C)Cc3noc(C)n3)C2)cc1` (configuration not stated) were -0.577% and 7.96%.
Consider `Cc1ccc(NC(=O)C(C)N2CCCN(c3nccs3)CC2)c(C)c1` (configuration not stated), for which the figures for the Percent Effect in experiment [1] and in experiment [2] were -4.7% and -49.5%, respectively.
As to `CCc1nnc(CNCC2CCCN2c2cccnn2)o1` (configuration not stated), the figures for the Percent Effect in experiment [1] and in experiment [2] were -1.12% and -52.3%, respectively.
Taken in the same sequence, the figures for `CCn1cnnc1CNC(=O)N1CCN(c2cccs2)CC1` were -5.34% and -43.6%.
For the molecule `Fc1ccc2c(c1)C(NCc1nnc3n1CCCCC3)CCCO2` (configuration not stated), the results for the Percent Effect in experiment [1] and in experiment [2] were -3.62% and -12.2%, respectively.
As to `Cc1ccc(N2CCC3(CCCN(C(=O)c4cccnc4)C3)C2)nn1` (configuration not stated), the Percent Effect in experiment [1] is 8.13%; in experiment [2], -11%.
The matching figures for `CCc1ccc(CNC(=O)NC(C)CN2CCOCC2)s1` (configuration not stated): 1.38% and -4.66%.
Taken in the same sequence, the figures for `Cc1cc(C)n(CC2CCCN2CCS(=O)(=O)c2ccccc2)n1` (configuration not stated) were -0.833% and -9.51%.
The matching figures for `CC(=O)NC1CCCN(C(=O)NCc2cccnc2-n2cccn2)C1` (configuration not stated): -3.6% and -14.7%.
Regarding `CC(C)c1nc(C(=O)N2CCCC(n3cncn3)C2)c[nH]1` (configuration not stated), the results for the Percent Effect in experiment [1] and in experiment [2] were -5.02% and -8.87%, respectively.
Taken in the same sequence, the figures for `CCCc1cc(=O)[nH]c2nnc(SCC(=O)NCc3ccc(C)cc3)n12` were -7.99% and 2.17%.
Taken in the same sequence, the figures for `CSc1ncccc1C(=O)N1C[C@H]2CC[C@@H]1CN(c1ncccn1)C2` were 4.84% and -56.4%.
The matching figures for `O=C(NCc1ccccc1)[C@H]1C[C@@H]2CN(S(=O)(=O)C3CC3)C[C@H]1O2`: 6.82% and 2.32%.
Turning to `COc1cccc(OCCNCc2c(C)nn(C)c2N(C)C)c1`, the Percent Effect in experiment [1] was -1.97%; in experiment [2], 19.6%.
Taken in the same sequence, the figures for `COc1ccccc1OCc1cc(C(=O)N2CCN[C@H](C)C2)n[nH]1` were 0.167% and -31.9%.
The matching figures for `COc1c(CNCc2ccc(C(=O)NC3CC3)cc2)c(C)nn1C`: -3.68% and -14.2%.
Consider `CC(C)CCN1CCC2(CC1)CN(C(=O)c1cnccn1)CCO2`, for which the Percent Effect in experiment [1] is -0.349%; in experiment [2] it was -0.912%.
Taken in the same sequence, the figures for `CC(C)Cc1cc(C(=O)NCc2nnc[nH]2)[nH]n1` were 1.11% and 2.04%.
Taken in the same sequence, the figures for `CCCNC(=O)c1c(-n2cnnn2)sc2c1CCC2` were 1.26% and -42%.
The matching figures for `COc1cc(C)ccc1OCCC(=O)N1CCCC1Cn1cccn1` (configuration not stated): 2% and 12.8%.
For the molecule `CCc1n[nH]c(C2CN(C(=O)c3cnc[nH]3)CCO2)n1` (configuration not stated), the figures for the Percent Effect in experiment [1] and in experiment [2] were -1.76% and 27.7%, respectively.
The matching figures for `NC(=O)c1ccc(NC(=O)CCN2CCCC(N3CCCC3)C2)cc1` (configuration not stated): -4.91% and 24.7%.
The matching figures for `CC(OCC1CC1)C(=O)N1CCCN(Cc2cnn(C)c2)CC1` (configuration not stated): 1.41% and -83.1%.
The matching figures for `Cc1cc(C2CCCN(C(=O)c3c(C)noc3C)C2)n[nH]1` (configuration not stated): -1.62% and 8.79%.
Take `CCn1nc(C)c2nnn(CC(=O)Nc3c(C)cccc3C)c(=O)c21`: the Percent Effect was -2.79% in experiment [1] and -11.8% in experiment [2].
On to `OCCn1cc(CN2CCN(CCOc3ccccc3)CC2)cn1`, for which the Percent Effect in experiment [1] came out at 0.728%; in experiment [2] it was 13.3%.
Taken in the same sequence, the figures for `Cc1ccc(Nc2nccc(C3CN(CC(N)=O)C3)n2)nc1` were -1.29% and -33.3%.
The matching figures for `O=C(NCC(F)F)N1CCC(n2ccc(C(F)(F)F)n2)CC1`: -6.76% and -7.64%.
As for `CN(C)C(=O)CSc1nnc(CCNC(=O)OC(C)(C)C)o1`, the Percent Effect in experiment [1] was 2.93%; in experiment [2], -59.4%.
The matching figures for `NC(=O)Cc1ccc(NC(=O)C2CCOCC2)cc1`: 1.11% and 20.8%.
In the case of `Cc1ccc(N(C)C2CCN(C(=O)CCc3ccco3)CC2)nn1`, the figures for the Percent Effect in experiment [1] and in experiment [2] were 2.42% and -5.22%, respectively.
The matching figures for `COc1ccc(CC(=O)N2CCCC2Cn2cccn2)cc1F` (configuration not stated): -0.871% and 15.1%.
Turning to `CC(C)CNc1nc(C(=O)/N=c2\[nH]nc(C(C)(C)C)s2)cs1`, the figures for the Percent Effect in experiment [1] and in experiment [2] were -0.96% and -23.9%, respectively.
The matching figures for `O=C(NC1CC1)N1CCc2ncnc(-c3ccncc3)c2CC1`: 5.15% and -28.2%.
The matching figures for `CCOC1CCCN(C(=O)c2sccc2-n2cnnn2)C1` (configuration not stated): -4.21% and -8.57%.
For the molecule `Cc1ccc2c(ccn2CCC(=O)N2CCC(C(N)=O)CC2)c1`, the Percent Effect in experiment [1] is 0.842%; in experiment [2], -2.06%.
`O=C(c1cn(-c2ccccc2Cl)nn1)N1CCCSCC1`: the Percent Effect in experiment [1] stood at 0.212%; in experiment [2], 5.41%.
For `CNC(=O)C1CCN(C(=O)c2ccn(-c3ccc(F)cc3)n2)CC1`, the Percent Effect in experiment [1] came to 3.5%; in experiment [2], 7.26%.
As to `Fc1cccc(-n2ccc(CN3CCCCC3Cn3cncn3)n2)c1` (configuration not stated), the figures for the Percent Effect in experiment [1] and in experiment [2] were -3.17% and 17.2%, respectively.
The matching figures for `COCc1nc(C(=O)NS(=O)(=O)c2ccc(C)s2)cs1`: 0.678% and -34.1%.

Source of the values: ChEMBL document CHEMBL3988442, “University of Dundee, Small-Polar-MMV Screening Library” (2021).
